Source: PubChem BioAssay (National Center for Advancing Translational Sciences (NCATS))
Shown are actives, neighbours in structure and some others; about 10% of the full set was active somewhere.
HEK293 tox: Cytotoxic Profiling in HEK 293 Cell Line of Diverse Libraries Using Quantitative High-Throughput Screening. HEK 293 viability, ATP luminescence (CellTiter-Glo), 48-72 h. 6.6% of 94,000 active. Potency, µM (doses to about 115 µM), for inactives: top-dose activity change, negative = cytotoxicity, usual class: inhibitors. AID 1345083, 2018; note: % is set by controls: 0 for no effect and ±100 for the full control effect; nearly all actives have a fitted effect of over 60% in size
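Cytotoxicity was scored by loss of ATP-coupled luminescence (CellTiter-Glo) in HEK 293 cells. Compound treatment ran 48 or 72 hr at 37 degree Celsius, 5% CO2, 95% humidity.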
FLuc inh-1: Firefly luciferase inhibition profiling of diverse chemical library using quantitative high-throughput screening; Luciferin 4-monooxygenase (Photinus pyralis), P08659; purified P. pyralis luciferase, luminescence, biochemical; Potency, µM (titrated, usually from 115 µM), actives largely listed as inhibitors; 2.5% of 76,000 active; note: % is set by controls: 0 for no effect and ±100 for the full control effect; nearly all actives have a fitted effect of over 65% in size
Target sequence (P08659 whole entry, looked up): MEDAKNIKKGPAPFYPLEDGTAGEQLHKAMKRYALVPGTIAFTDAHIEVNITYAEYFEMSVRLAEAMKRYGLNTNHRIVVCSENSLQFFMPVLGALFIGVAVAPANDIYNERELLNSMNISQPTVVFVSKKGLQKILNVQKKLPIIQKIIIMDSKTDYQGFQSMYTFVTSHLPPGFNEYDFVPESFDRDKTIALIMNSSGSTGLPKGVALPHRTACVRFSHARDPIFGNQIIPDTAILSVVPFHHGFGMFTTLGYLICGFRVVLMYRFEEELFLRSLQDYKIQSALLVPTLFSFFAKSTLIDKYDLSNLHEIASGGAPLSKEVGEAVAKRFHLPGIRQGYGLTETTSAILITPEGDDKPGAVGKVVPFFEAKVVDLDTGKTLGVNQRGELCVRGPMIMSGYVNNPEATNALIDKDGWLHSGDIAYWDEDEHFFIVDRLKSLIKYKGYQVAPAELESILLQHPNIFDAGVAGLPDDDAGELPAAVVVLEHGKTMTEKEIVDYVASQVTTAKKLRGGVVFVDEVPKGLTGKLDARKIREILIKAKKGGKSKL
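Biochemical qHTS: compound (6-point titration) added to 10uM D-luciferin plus 10uM ATP in Tris acetate pH 7.5 buffer with Mg, Tween-20 and BSA, then purified enzyme at 10nM; light output imaged.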
3T3 cytotox: Cytotoxic Profiling in NIH 3T3 Cell Line of Diverse Libraries Using Quantitative High-Throughput Screening; 4.3% of 94,000 active; Potency, µM (top dose mostly 96.7 µM), without a hit: at the highest dose activity change, negative = cytotoxicity, hits mostly inhibitors; AID 1345082, 2018; NIH 3T3 viability, CellTiter-Glo ATP luminescence, 48-72 h; note: % is set by controls: 0 for no effect and ±100 for the full control effect; nearly all actives have a fitted effect of over 55% in size
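Cytotoxicity was measured by CellTiter-Glo ATP luminescence after 48 or 72 h compound exposure at 37 °C. Mouse NIH 3T3 fibroblasts were seeded at 400 cells/well and dosed by 23 nL pin transfer.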
NPR1 antag: Natriuretic polypeptide receptor (hNpr1) antagonism - Primary qHTS; HEK293 hNpr1 GloSensor cGMP, ANP-stimulated luminescence; Potency, µM (highest dose often 46.3 µM), for inactives: at the highest dose activity change, negative = inhibition, hits mostly inhibitors; 1.6% of 76,000 active; calls by dose curve; note: % is set by controls: 0 for no effect and ±100 for the full control effect; nearly all actives have a fitted effect of over 60% in size
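Compound pre-incubated 30 min at room temperature on GloSensor-loaded HEK293 cells stably carrying hNpr1 and the pGS-40F cGMP biosensor. Stimulation uses hNppA at 0.1 nM final; luminescence is taken at baseline and 20 min post-agonist.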
GPT2 inh: Primary qHTS assay for inhibitors of Glutamate pyruvate transaminase 2 (GPT2); Recombinant GPT2, coupled pyruvate oxidase/HRP Amplex Red fluorescence; Potency, µM (highest dose often 57.7 µM), without a hit: at the top dose activity change, negative = inhibition, most hits filed as inhibitors; 0.25% of 100,000 active; AID 1671188, 2021; note: % is set by controls: 0 for no effect and ±100 for the full control effect; nearly all actives have a fitted effect of over 60% in size
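Fluorescence of coupled pyruvate oxidase/HRP/Amplex Red system (50uM Amplex, 30 min, dark) reports pyruvate formed by GPT2. Enzyme reaction: 10ng/uL GPT2, 2mM L-alanine, 250uM a-KG, 30 min room temperature, pH 7.5; 50uM AOA control.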
FLuc SDR -ATP: Firefly luciferase (FLuc-C-HiBiT) SDR gain of signal screen - without ATP; shares compounds with FLuc inh-1; Purified FLuc-C-HiBiT, Nano-Glo HiBiT luminescence, no ATP; Potency, µM (top dose mostly 32.7 µM), for inactives: at the highest dose activation (signal gain), most hits filed as activators; 7.8% of 1,300 active; note: nearly all actives have a fitted effect of over 55% in size
FLuc SDR ATP: Firefly luciferase (FLuc-C-HiBiT) SDR gain of signal screen - plus ATP; 8.7% of 1,300 active; purified FLuc-C-HiBiT + ATP, HiBiT complementation luminescence; shares compounds with FLuc inh-1; Potency, µM (series often up to 32.7 µM), without a hit: at the top dose activation (gain of signal), most hits filed as activators;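 note: signal reports ligand binding via conformational change of the enzyme rather than luciferase catalysis; % of control where 0% means no effect; nearly all actives have a fitted effect of over 55% in size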
FLuc inh-2: Firefly luciferase (FLuc-C-HiBiT) enzymatic inhibition screen - Functional assay; purified FLuc-C-HiBiT enzyme, luciferin luminescence; Potency, µM (series often up to 32.7 µM), without a hit: top-dose activity change, negative = inhibition, hits mostly inhibitors; 42% of 1,300 active; shares compounds with FLuc inh-1; note: % is set by controls: 0 for no effect and ±100 for the full control effect; nearly all actives have a fitted effect of over 70% in size
Starred values were filed as active, the others as inactive; i = inactive; ? = inconclusive; / = not tested or not shown; [ ] = another dose, or the depositor's remark. Unless noted, calls come from the whole dose curve; as a rule, active = well fitted curve in the direction sought with a large enough effect; inconclusive = small, poorly fitted or top-dose-only effect, or another doubt; inactive = no such curve, though single readings can be large; an effect the other way counts as inactive or inconclusive. Potency is the fitted concentration of half-maximal effect.

SMILES	HEK293 tox	FLuc inh-1	3T3 cytotox	NPR1 antag	GPT2 inh	FLuc SDR -ATP	FLuc SDR ATP	FLuc inh-2
Cc1ccc(C(=O)N2CCN(C(=O)c3nnn4c3COC(c3ccc(Cl)cc3)C4)CC2)cc1F (stereo not drawn)	-16%	i	-12%	-1%	-21%	/	/	/
COc1ccc(-c2nc3ccccc3s2)cc1NC(=O)c1cc2ccccc2o1	/	/	/	/	/	7%	7%	-4%
COc1ccc(-c2cc(N3CCC(NC(=O)c4ccccc4Cl)C3)n[nH]2)cc1 (stereo not drawn)	?	i	?	0%	?	/	/	/
CCC(=O)N1CCc2c(C(=O)Nc3ccc(C)cc3)cccc21	-23%	i	-24%	0%	3%	/	/	/
CN1c2cc(C(=O)Nc3ccc4c(c3)OCCO4)ccc2C(=O)N2CCCC21 (stereo not drawn)	-27%	14µM*	?	-12%	-1%	28%	?	7.9µM*
CCCCNc1nc(N)c2[nH]c(=O)n(Cc3ccc(OCCN(C)C)nc3)c2n1	/	/	/	/	?	11%	8%	-5%
CC(NC(=O)c1ccc(Cn2ccn3nc4c(c3c2=O)CCCC4)cc1)c1ccccc1 (stereo not drawn)	?	i	?	-15%	i	/	/	/
CNC(=O)c1cccc(-c2cnc(Nc3cccnc3OC)c3c2CCO3)c1	28µM*	3.5µM*	45µM*	?	i	34%[49.3 µM]	19%[49.3 µM]	5.1µM*
CC1(C)[C@H](Cc2cc(CN3CCOCC3)on2)C[C@@H]1NCc1ccc(CO)o1	i	i	i	-3%[70.6 µM]	i	/	/	/
CCn1nccc1C(=O)N1C[C@@H]2CCCN3CCC[C@@H]([C@H]23)[C@H]1CCCC(=O)Nc1ccccc1	-4%	i	1%	2%	i	/	/	/
O=C(Nc1ccc(-c2nc3ccccc3s2)c(O)c1)c1ccccc1F	/	/	/	/	/	14%	11%	-16%
CCn1c(=O)c(C(=O)Nc2ccc(C(C)=O)cc2)nc2ccccc21	/	/	/	/	/	?	?	?
O=C(Nc1ccccc1C(=O)O)c1cccc(S(=O)(=O)N2CCCC2)c1	/	/	/	/	/	17%	13%	?
C=C1C(OC2OCC(O)C(O)C2O)CC2C(C)(C)C(O)CCC2(C)C1CC/C(C)=C\CO (stereo not drawn)	/	/	/	/	2%[27.3 µM]	/	/	/
COc1ccc(-c2nc3ccccc3s2)cc1NC(=O)c1ccc(C#N)cc1F	/	/	/	/	/	13%	9%	-1%
COc1ccc(NC(=O)/C(C#N)=C/c2ccc(C)o2)cc1	/	/	/	/	/	22%	17%	?
COc1ccc(C(=O)NC2CCCN(c3cc(-c4ccc(F)cc4)[nH]n3)C2)cc1OC (stereo not drawn)	?	13µM*	-29%	-2%	-23%	16%	13%	?
COc1ccccc1-c1ccnc(-n2ncc(C(=O)NCCc3cccnc3)c2C2CC2)n1	-5%	?	?	-4%	i	/	/	/
O=C(NCCc1ccc(Cl)cc1)c1cn2cc(-c3cccc(C(F)(F)F)c3)sc2n1	?	/	?	/	-29%	/	/	/
CC(C)c1ccc([S+](=O)([O-])N2CC(CNC(=O)c3cnn(C)c3)C3(CN(c4ccccc4)C3)C2)cc1 (stereo not drawn)	?	i	?	-12%	-18%	/	/	/
Cc1cccc(CN2CCc3nc(C(=O)NCc4ccccc4)oc3CC2)c1	?	i	?	-27%[70.6 µM]	0%[88.5 µM]	/	/	/
O=C(NC1CCCc2c1[nH]c1c(Cl)cccc21)C1(c2ccccc2)CCOCC1 (stereo not drawn)	-5%	i	-23%	1%	i	/	/	/
CNC(=O)CCn1ncc2cc(OCc3ccccc3-c3c(F)cccc3OC)ccc21	?	i	?	4%[70.6 µM]	2%[88.5 µM]	/	/	/
O=C(NCc1ccc(F)cc1)C1CCN(C(=O)c2ncn3c2COC(c2ccccc2)C3)CC1 (stereo not drawn)	-6%	14µM*	-13%	0%	i	16%	?	5.6µM*
Cc1cccc(-c2cccc(CN3CCCC(C(=O)NCC(F)F)C3)c2)c1 (stereo not drawn)	?	/	?	/	3%	/	/	/
SMILES	HEK293 tox	FLuc inh-1	3T3 cytotox	NPR1 antag	GPT2 inh	FLuc SDR -ATP	FLuc SDR ATP	FLuc inh-2
Cc1ccc2nc(-c3ccc(NC(=O)COc4ccc(Br)cc4Br)cc3)sc2c1	/	/	/	/	/	?	?	3.5µM*
COc1cccc(CN2CC(O)CN([S+](=O)([O-])c3ccc(C)cc3)CC2=O)c1OC (stereo not drawn)	?	/	-28%	/	/	/	/	/
CN(C)C1CCN(c2ccc(-c3nc(CCCc4ccccc4)no3)cn2)CC1	28µM*	5.6µM*	35µM*	-15%	-7%	11%	13%	-17%
CCCn1c(C)cnc1CC1CCCN(C(=O)C2CCCC2)C1 (stereo not drawn)	5%	/	-11%	/	4%	/	/	/
CCC(=O)Nc1ccc2nnc(-c3ccc(C(=O)Nc4ccc5c(c4)OCCO5)cc3)n2c1	?	14µM*	i	-18%	-2%	21%	?	?
Cc1ccc(/C=C/c2nc3ccccc3n2S(=O)(=O)c2cccc(Cl)c2)cc1	/	/	/	/	/	0.56µM*	0.7µM*	0.12µM*
CCOC(=O)[C@@H]1CN(C(=O)OCC)[C@H]2c3ccccc3O[C@@H]12	-18%	/	?	/	/	/	/	/
COc1ccccc1CN1C[C@@H](CO)[C@H](c2ccccn2)C1	?	i	-22%	-2%	i	/	/	/
Nc1nc2c([nH]c(=S)n2C2OC(CO)C(O)C2O)c(=O)[nH]1 (stereo not drawn)	/	/	/	/	/	0%	-1%	2.5µM*
Oc1cc(-c2nc3ccccc3s2)cc2c1OCCN(Cc1cccn1-c1nccs1)C2	/	/	/	/	/	16%	9%	-5%
Cc1cccc(CNC(=O)c2c(C)noc2-c2ccccc2Cl)c1	?	i	?	-3%	-8%	/	/	/
COCCCNC(=O)c1nc2sccn2c1-c1ccccc1	0%[172 µM]	/	-14%[138 µM]	/	-4%[88.5 µM]	/	/	/
